Test results published in ChEMBL document CHEMBL1157539, “Thousands of chemical starting points for antimalarial lead identification” (Nature, 2010).

Experiments:
Assay type in all cases: functional
Plasmodium falciparum [1] = test: GSK_TCMDC: Inhibition of Plasmodium falciparum 3D7 in whole red blood cells, using parasite LDH activity as an index of growth. Test compounds present at 2uM
Plasmodium falciparum [2] = test: GSK_TCMDC: Inhibition of Plasmodium falciparum Dd2 in whole red blood cells, using parasite LDH activity as an index of growth. Test compounds present at 2uM
HepG2 = test: GSK_TCMDC: Percent inhibition of human HepG2 cell line. Test compounds present at 10uM.

CC(C)CCCC(C)NC[C@@H](O)[C@H](Cc1ccccc1)NC(=O)c1cc(N2CCCC2=O)cc(N(c2ccccc2)S(C)(=O)=O)c1 (stereo not given in full)
Inhibition (Plasmodium falciparum [1]): 99% | Inhibition (Plasmodium falciparum [2]): 97% | Inhibition (HepG2): 17%

O=C(Nc1cccc(-c2cc(-c3c(Cl)cccc3Cl)no2)c1)c1cnc2ccccc2c1
Inhibition (Plasmodium falciparum [1]): 87% | Inhibition (Plasmodium falciparum [2]): 34% | Inhibition (HepG2): 0%

Cc1ccc(NC(=O)c2ccc(Cl)c(Cl)c2)cc1-c1ccc(C(=O)Nc2ccncc2)cc1
Inhibition (Plasmodium falciparum [1]): 99% | Inhibition (Plasmodium falciparum [2]): 79% | Inhibition (HepG2): 39%

CCCNc1ccc2nccc(CCN3CCC(NCc4ccc5c(c4)NC(=O)CS5)CC3)c2n1.Cl
Inhibition (Plasmodium falciparum [1]): 94% | Inhibition (Plasmodium falciparum [2]): 17% | Inhibition (HepG2): 0%

CC[C@H](N/C(=N\c1cccc(Cl)c1Cl)Nc1ccc(C#N)cc1O)c1ccccc1
Inhibition (Plasmodium falciparum [1]): 91% | Inhibition (Plasmodium falciparum [2]): 71% | Inhibition (HepG2): 0%

Cl.NC1=NC(c2ccccc2)N(c2ccc(Cl)c(Cl)c2)C(N)=N1 (stereo not given)
Inhibition (Plasmodium falciparum [1]): 94% | Inhibition (Plasmodium falciparum [2]): 0% | Inhibition (HepG2): 13%

N#Cc1ccc(-c2ccc(C(=O)NCCCCN3CCC(c4ccc5c(c4OCC(N)=O)CCCC5)CC3)nc2)cc1
Inhibition (Plasmodium falciparum [1]): 100% | Inhibition (Plasmodium falciparum [2]): 97% | Inhibition (HepG2): 21%

C=CCn1c(Sc2ccc(C#N)c([N+](=O)[O-])c2)nnc1-c1ccc(Cl)cc1
Inhibition (Plasmodium falciparum [1]): 97% | Inhibition (Plasmodium falciparum [2]): 85% | Inhibition (HepG2): 13%

CC(CCCCC(=O)Nc1ccc(CC(C)NCCc2cccc(Cl)c2)cc1)NCCc1cccc(Cl)c1 (stereo not given)
Inhibition (Plasmodium falciparum [1]): 91% | Inhibition (Plasmodium falciparum [2]): 0% | Inhibition (HepG2): 28%

COc1ccc2ncc(F)c([C@@H](O)CN3CCC(NCc4cc(C#N)c5c(c4)CCO5)CC3)c2n1
Inhibition (Plasmodium falciparum [1]): 92% | Inhibition (Plasmodium falciparum [2]): 50% | Inhibition (HepG2): 15%
